# Reference: PubChem BioAssay (NCATS)
# Unmarked numbers belong to inactive results. Results filed as inconclusive are left out. A call without a number means that no potency is given here. Calls of active or inactive are those of the source. Calls come from the whole dose curve; as a rule, active = well fitted curve in the direction sought with a large enough effect; inconclusive = small, poorly fitted or top-dose-only effect, or another doubt; inactive = no such curve, though single readings can be large; an effect the other way counts as inactive or inconclusive.
# Key:
# [1] = molecular target: Glutathione peroxidase 1 (Homo sapiens) (UniProt P07203); assay: Primary qHTS Assay for Inhibitors of Recombinant Selenoprotein Glutathione Peroxidase 1 (GPX1) (AID 1845191); conditions: recombinant GPX1, GR-coupled NADPH fluorescence, 15 min; series mostly up to 48.8 µM; note: nearly all actives have a fitted effect of over 65% in size
# Summary of the method: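 NADPH consumption tracked by fluorescence at 340/450 nm between t=0 and t=15 min, room temperature. Final mix: 10 nM GPX1, 100 nM glutathione reductase, 1 mM GSH, 0.5 mM NADPH, 0.5 mM cumene hydroperoxide, 0.01% BSA; 30 min compound–enzyme preincubation.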
# [2] = molecular target: Phospholipid hydroperoxide glutathione peroxidase GPX4 (Homo sapiens) (UniProt P36969); assay: Primary qHTS Assay for Inhibitors of Recombinant Selenoprotein Glutathione Peroxidase 4 (GPX4) (AID 1845192); conditions: recombinant GPX4, GR-coupled NADPH fluorescence, 15 min; series mostly up to 50 µM; note: nearly all actives have a fitted effect of over 65% in size
# Summary of the method: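 NADPH consumption followed by fluorescence at 340/450 nm, t=0 and after 15 min at room temperature. Reaction started with cumene hydroperoxide (0.5 mM final) after 30 min compound–GPX4 preincubation; final 200 nM GPX4, 100 nM GR, 1 mM GSH, 0.5 mM NADPH.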
# [3] = molecular target: Luciferin 4-monooxygenase (Photinus pyralis) (UniProt P08659); assay: Primary firefly luciferase (FLuc) qHTS assay for identification of artifact compounds. (AID 1845220); conditions: purified firefly luciferase, luminescence, 5 min; series mostly up to 54.1 µM; note: nearly all actives have a fitted effect of over 60% in size
# Summary of the method: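 Compounds sat 15 min at room temperature with 10 uM luciferin and 10 uM ATP (pH 7.6 Tris acetate). Firefly luciferase (10 nM final) was then added, and luminescence was read 5 min later. Data normalized to no-enzyme and DMSO controls were Hill-fitted.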
# [4] = Primary fluorescence-based thiol-reactive (MSTI) qHTS assay for identification of artifact compounds. (AID 1845221); conditions: MSTI thiol-reactivity probe, 1 h; series mostly up to 53.8 µM; note: nearly all actives have a fitted effect of over 65% in size; note: potency is the fitted concentration of half-maximal effect;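 for activity change, negative = thiol reactive: thiol-reactive compounds lower the probe fluorescence signal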
# Summary of the method: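 Reactivity toward the thiol probe MSTI (4 uM) is scored by fluorescence at Ex/Em 525/598 nm after 1 h at room temperature. Acetyl-MSTI and MSTI define the activity scale.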
# [5] = tested on: Nanoluciferase (engineered Oplophorus gracilirostris luciferase); assay: Primary Nanoluciferase (NLuc) qHTS assay for identification of artifact compounds. (AID 1845222); conditions: NLuc-conditioned medium, Nano-Glo luminescence, 5 min; series mostly up to 54.1 µM
# Summary of the method: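 Luminescence from secreted NLuc (filtered, 1:55-diluted S16 cell medium) read 5 min after Nano-Glo substrate; compounds preincubated 15 min, RT. Hill fits of inhibition normalized to DMSO and no-enzyme.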
# [6] = Primary redox qHTS assay for identification of artifact compounds. (AID 1845223); conditions: Amplex Red/HRP redox cycling with DTT, fluorescence; series mostly up to 53.8 µM
# Summary of the method: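 Redox-cycling detection via DTT (250 uM final) oxidation coupled to Amplex Red (25 uM)/HRP (250 mU/mL) in HBSS. 15 min preincubation plus 30 min after DTT, room temperature. Ex/Em 525/598 nm; 4-parameter Hill fit against DMSO and 10 uM DA3003.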
# Chain of Phospholipid hydroperoxide glutathione peroxidase GPX4 (Homo sapiens) (P36969 whole entry, looked up): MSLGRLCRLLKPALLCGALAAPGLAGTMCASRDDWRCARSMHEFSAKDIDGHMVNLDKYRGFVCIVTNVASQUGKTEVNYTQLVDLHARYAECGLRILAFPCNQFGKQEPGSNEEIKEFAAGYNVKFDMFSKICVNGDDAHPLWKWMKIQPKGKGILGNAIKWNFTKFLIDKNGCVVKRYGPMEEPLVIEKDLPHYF
# Chain of Glutathione peroxidase 1 (Homo sapiens) (P07203 whole entry, looked up): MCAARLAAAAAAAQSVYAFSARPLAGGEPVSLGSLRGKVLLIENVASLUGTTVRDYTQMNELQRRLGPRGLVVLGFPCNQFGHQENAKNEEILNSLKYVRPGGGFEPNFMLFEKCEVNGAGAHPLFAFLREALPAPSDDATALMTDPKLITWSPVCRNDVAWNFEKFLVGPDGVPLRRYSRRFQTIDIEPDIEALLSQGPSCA
smiles,measurement,setting,value
COc1cc(Nc2nc3c(s2)CCCC3c2ccc(F)cc2)ccc1-n1cnc(C)c1 (configuration not stated),Potency,[1],inactive
same,Potency,[2],inactive
same,Potency,[3],inactive
same,Potency,[4],11.9 µM (active)
same,Potency,[5],inactive
same,Potency,[6],inactive
C[C@H](NC(c1cccc2[nH]c(=O)c(=O)[nH]c12)P(=O)(O)O)c1ccc(Br)cc1 (some centres not stated),Potency,[1],inactive
same,Potency,[2],inactive
same,Potency,[3],inactive
same,Potency,[4],inactive
same,Potency,[5],inactive
same,Potency,[6],inactive
COc1cc(O)cc(C)c1C(=O)O[C@@H]1[C@H](O)[C@@H](CO)O[C@H]1n1ccc(=O)[nH]c1=O,Potency,[1],inactive
same,Potency,[2],inactive
same,Potency,[3],inactive
same,Potency,[4],inactive
same,Potency,[5],inactive
same,Potency,[6],inactive
CC1CCC2C(C(=O)O)=COC(O[C@@H]3O[C@H](CO)[C@@H](O)[C@H](O)[C@H]3O)C12 (some centres not stated),Potency,[1],inactive
same,Potency,[2],inactive
same,Potency,[3],inactive
same,Potency,[4],5.85 µM (active)
same,Potency,[5],inactive
same,Potency,[6],inactive
CNC12CC3C[C@@](C)(C1)C[C@](C)(C3)C2,Potency,[1],inactive
same,Potency,[2],inactive
same,Potency,[3],inactive
same,Potency,[4],inactive
same,Potency,[5],inactive
same,Potency,[6],inactive
C[C@@H]1O[C@@H](O[C@@H]2CO[C@@H](O[C@H]3CC[C@@]4(C)C(CC[C@]5(C)C4CC=C4[C@@H]6CC(C)(C)CC[C@]6(C(=O)O[C@@H]6O[C@H](CO)[C@@H](O)[C@H](O)[C@H]6O)CC[C@]45C)[C@]3(C)CO)[C@H](O)[C@H]2O[C@@H]2O[C@H](CO)[C@@H](O)[C@H](O)[C@H]2O)[C@H](O)[C@H](O)[C@H]1O (some centres not stated),Potency,[1],inactive
same,Potency,[2],inactive
same,outcome,[3],inactive [at 11.6 µM]
same,"activity change, negative = thiol reactive",[4],216% [at 11.5 µM]
same,"activity, negative = inhibition",[5],-0.413% [at 11.6 µM]
same,redox activity (% of DA3003),[6],7.97% [at 11.5 µM]
CN1C2CCC1CC(OC(=O)[C@H](CO)c1ccccc1)C2 (some centres not stated),Potency,[1],inactive
same,Potency,[2],inactive
same,Potency,[3],inactive
same,Potency,[4],inactive
same,Potency,[5],inactive
same,Potency,[6],inactive
CC(C)=CCC/C(C)=C/CC/C(C)=C/COC1OC(COC2OCC(OC3OCC(O)C(O)C3O)C(O)C2O)C(O)C(OC2OC(C)C(OC3OC(C)C(OC4OCC(OC5OC(C)C(O)C(O)C5O)C(O)C4O)C(O)C3O)C(O)C2O)C1O (configuration not stated),"activity, negative = inhibition",[1],1.32% [at 9.52 µM]
same,"activity change, negative = inhibition",[2],4.38% [at 9.73 µM]
same,outcome,[3],inactive [at 11.6 µM]
same,"activity change, negative = thiol reactive",[4],139% [at 11.5 µM]
same,"activity, negative = inhibition",[5],-0.192% [at 11.6 µM]
same,redox activity (% of DA3003),[6],11.7% [at 11.5 µM]
C[C@H](Nc1ncnc2nc[nH]c12)c1cc2ccc(F)cc2nc1-c1ccccn1,Potency,[1],inactive
same,Potency,[2],inactive
same,Potency,[3],inactive
same,Potency,[4],inactive
same,Potency,[5],inactive
same,Potency,[6],inactive
CC(=O)c1c(O)cc(O[C@@H]2O[C@H](CO)[C@@H](O)[C@H](O)[C@H]2O)cc1O,Potency,[1],inactive
same,Potency,[2],inactive
same,Potency,[3],inactive
same,Potency,[4],4.14 µM (active)
same,Potency,[5],inactive
same,Potency,[6],inactive
CC(CCC1(O)OC2CC3C4CCC5CC(O[C@@H]6O[C@H](CO)[C@@H](O)[C@H](O)[C@H]6O[C@@H]6O[C@@H](C)[C@H](O)[C@@H](O)[C@H]6O)C(O)CC5(C)C4CCC3(C)C2C1C)CO[C@@H]1O[C@H](CO)[C@@H](O)[C@H](O)[C@H]1O (some centres not stated),Potency,[1],inactive
same,Potency,[2],inactive
same,"activity change, negative = inhibition",[3],-2.32% [at 11.6 µM]
same,"activity change, negative = thiol reactive",[4],141% [at 11.5 µM]
same,"activity, negative = inhibition",[5],2.24% [at 11.6 µM]
same,redox activity (% of DA3003),[6],15.2% [at 11.5 µM]
CC1=CCC2C(C)(C)CCC[C@]2(C)[C@@]12CC[C@](C)(CC(=O)O)O2 (some centres not stated),Potency,[1],inactive
same,Potency,[2],inactive
same,Potency,[3],inactive
same,Potency,[4],inactive
same,Potency,[5],inactive
same,Potency,[6],inactive
N#C[C@@H]1C[C@H](F)CN1C(=O)CNC1[C@H]2CN(C(=O)c3ccc(F)cc3)C[C@@H]12 (some centres not stated),Potency,[1],inactive
same,Potency,[2],inactive
same,Potency,[3],inactive
same,Potency,[4],inactive
same,Potency,[5],inactive
same,Potency,[6],inactive
CC1CCCCN1S(=O)(=O)c1ccc(N2CCCC2=O)cc1 (configuration not stated),Potency,[1],inactive
same,Potency,[2],inactive
same,Potency,[3],inactive
same,Potency,[4],inactive
same,Potency,[5],inactive
same,Potency,[6],inactive
CC(=O)OC1C[C@]2(C)C(O)CC(C)=C[C@H](OC(=O)c3ccc(O)cc3)C2[C@]1(O)C(C)C (some centres not stated),Potency,[1],inactive
same,Potency,[2],inactive
same,Potency,[3],inactive
same,Potency,[4],inactive
same,Potency,[5],inactive
same,Potency,[6],inactive
CC1CCC2(OC1)OC1CC3C4CC=C5CC(O)CC(O[C@@H]6OC[C@@H](O)[C@H](O)[C@H]6O)C5(C)C4CCC3(C)C1(O)C2C (some centres not stated),Potency,[1],inactive
same,Potency,[2],inactive
same,Potency,[3],inactive
same,Potency,[4],inactive
same,Potency,[5],inactive
same,Potency,[6],inactive
O=C(Nc1ccc(-c2ccncc2)cc1)N[C@H](CO)c1ccccc1,Potency,[1],inactive
same,Potency,[2],inactive
same,Potency,[3],inactive
same,Potency,[4],inactive
same,Potency,[5],inactive
same,Potency,[6],inactive
COc1cc(C(=O)NC2CCN(C)CC2)ccc1Nc1ncc2c(n1)N(C1CCCC1)CC(F)(F)C(=O)N2C,Potency,[1],inactive
same,Potency,[2],inactive
same,Potency,[3],inactive
same,Potency,[4],inactive
same,Potency,[5],inactive
same,Potency,[6],inactive
C=C1CCC2C(C(C)(C)O)CCC2(C)CC(O)C(=C)CCC1O (configuration not stated),Potency,[1],inactive
same,Potency,[2],inactive
same,Potency,[3],inactive
same,Potency,[4],inactive
same,Potency,[5],inactive
same,Potency,[6],inactive
O=C(N/N=C/c1ccc(O)c(O)c1)c1cc2ccccc2cc1O,Potency,[1],inactive
same,Potency,[2],inactive
same,Potency,[3],inactive
same,Potency,[4],0.707 µM (active)
same,Potency,[5],inactive
same,Potency,[6],inactive
OC[C@H]1O[C@@H](Oc2ccccc2)[C@H](O)[C@@H](O)[C@@H]1O,Potency,[1],inactive
same,Potency,[2],inactive
same,Potency,[3],inactive
same,Potency,[4],21.2 µM (active)
same,Potency,[5],inactive
same,Potency,[6],inactive
O=C(CC(c1ccccc1)c1ccccc1)N1CCN(C(c2ccccc2)c2ccccc2)CC1,Potency,[1],inactive
same,Potency,[2],inactive
same,Potency,[3],inactive
same,Potency,[4],inactive
same,Potency,[5],inactive
same,Potency,[6],inactive
